# Bioassay records from PubChem.
# Hits are enriched below; roughly 3.1% of the tested compounds scored in any of these assays.
# ASM inhibitor = human S-ASM enzyme inhibition. AID 504937. Potency, µM (titrated, usually from 57.5 µM), inactives show top-dose activity change, negative = inhibition, usual class: inhibitors. hit rate 0.006% among 340,000. placental ASM, HMU-PC fluorogenic substrate, 60 min
#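 qHTS format. ASM enzyme prepared from human placenta hydrolyses the fluorogenic substrate HMU-PC0 (9 uM final) over 60 min at 37 °C after a 10 min compound preincubation.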
# PLK1 PBD inh = PLK1 (human) polo-box domain binding inhibition; P53350; Plk1 PBD binding of FITC phosphopeptide, fluorescence polarization; Potency, µM, inactives show max response, negative = inhibition, usual class: inhibitors; hit rate 2.8% among 360,000; also: series mostly up to about 57 µM; % is scaled to controls: 0 for no effect and ±100 for the full control effect; nearly all actives have a fitted effect of over 65% in size
# Target sequence (P53350 whole entry, looked up, the tested form may be a part): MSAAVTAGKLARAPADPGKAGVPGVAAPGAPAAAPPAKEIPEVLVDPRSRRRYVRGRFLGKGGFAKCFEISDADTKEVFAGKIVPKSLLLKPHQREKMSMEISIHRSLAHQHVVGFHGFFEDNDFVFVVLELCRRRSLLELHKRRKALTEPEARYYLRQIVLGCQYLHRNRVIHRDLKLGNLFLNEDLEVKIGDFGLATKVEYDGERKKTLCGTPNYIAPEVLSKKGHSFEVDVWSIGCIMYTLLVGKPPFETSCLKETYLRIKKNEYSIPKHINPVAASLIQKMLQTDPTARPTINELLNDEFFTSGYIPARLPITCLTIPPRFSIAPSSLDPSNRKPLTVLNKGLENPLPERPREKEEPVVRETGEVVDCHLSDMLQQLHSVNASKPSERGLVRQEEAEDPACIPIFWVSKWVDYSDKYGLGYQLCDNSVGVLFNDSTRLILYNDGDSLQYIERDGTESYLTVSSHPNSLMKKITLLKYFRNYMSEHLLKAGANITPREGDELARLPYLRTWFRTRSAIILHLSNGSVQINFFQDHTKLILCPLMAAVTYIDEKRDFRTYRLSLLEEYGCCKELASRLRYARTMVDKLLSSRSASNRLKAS
# VDR inh = vitamin D3 receptor (human) inhibition. hit rate 0.93% among 400,000. P11473. VDR-SRC2-3 peptide fluorescence polarization, 2 h. Potency, µM, without a hit: max response, negative = inhibition, usual class: inhibitors; also: % is scaled to controls: 0 for no effect and ±100 for the full control effect
#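 Reagent solutions, kept cold and dark, are dispensed first; compounds are then pinned in at 23 nl, plates briefly spun, and incubated 2 h at ambient temperature. Inhibition of VDR–SRC2-3 peptide binding is read by fluorescence polarization.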
# Tb PFK inh = blocks T. brucei phosphofructokinase. Potency, µM (doses to about 57.5 µM), without a hit: at the highest dose activity, negative = inhibition, hits mostly inhibitors. hit rate 0.17% among 330,000. AID 485367. T. brucei PFK, ADP-Glo luminescence. O15648;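 also: 0% = uninhibited 1x PFK enzyme wells and -100% = no-enzyme wells; nearly all actives have a fitted effect of over 60% in size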
#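 Compounds were pin-transferred as a titration series up to 57 uM into substrate buffer (0.5 mM F6P, 0.1 mM ATP, pH 8.0), then 1.25 nM PFK was added and reactions ran 45 min before ADP-Glo detection.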
# TDP1 block = blocks human tyrosyl-DNA phosphodiesterase 1. Q9NUW8. recombinant TDP1, AlphaScreen DNA substrate cleavage. Potency, µM (top dose mostly 130 µM), for the others: at the highest dose activity change, negative = inhibition, hits mostly inhibitors. hit rate 0.28% among 350,000. AID 485290; also: % is scaled to controls: 0 for no effect and ±100 for the full control effect; nearly all actives have a fitted effect of over 40% in size
#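 Recombinant human Tdp1 (E. coli-expressed, 1 nM final) preincubated with compounds 15 min at room temperature, then 5'-biotin/3'-phosphotyrosine-FITC DNA substrate (15 nM final) added for 5 min. AlphaScreen beads (10 ug/ml final) added 10 min; cleavage lowers signal.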
# Pin1 inh = human Pin1 inhibition; Q13526; Pin1 FP peptide displacement, HiFluor488, 10 min; Potency, µM (top dose mostly 115 µM), without a hit: at the top dose activity, negative = inhibition, actives largely listed as inhibitors; hit rate 0.009% among 390,000; AID 504891; active = well fitted inhibition curve with a large enough effect in the polarisation, with a control signal flat, not every such curve was filed as active; inconclusive = small, poorly fitted or top-dose-only effect, or effect the other way, or a change in a side signal; inactive = no such curve, though single readings can be large or run the other way; the % refers to the polarisation; also: % is scaled to controls: 0 for no effect and ±100 for the full control effect
# Target sequence (Q13526 whole entry, looked up): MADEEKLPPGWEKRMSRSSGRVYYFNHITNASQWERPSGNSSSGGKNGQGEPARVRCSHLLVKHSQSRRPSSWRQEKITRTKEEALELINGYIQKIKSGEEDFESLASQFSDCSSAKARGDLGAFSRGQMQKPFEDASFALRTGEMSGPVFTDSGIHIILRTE
# Numbers without * were called inactive; ? = inconclusive; · = no result given; [ ] = remark or other dose. Unless noted, calls follow the shape of the dose curve; as a rule, active = well fitted curve in the direction sought with a large enough effect; inconclusive = small, poorly fitted or top-dose-only effect, or another doubt; inactive = no such curve, though single readings can be large; an effect the other way counts as inactive or inconclusive. Potency is read from the fitted curve at half-maximal effect.
SMILES,ASM inhibitor,PLK1 PBD inh,VDR inh,Tb PFK inh,TDP1 block,Pin1 inh
CCC(=O)N1CCc2cc(Br)cc(S(=O)(=O)N3CCC(C(=O)Nc4ccccc4CC)CC3)c21,·,·,-6.0%,·,-4.5%,-1.1%
CC#CCN1c2ccccc2[C@]23C[C@@H](C(=O)OC)N(C(=O)c4cccs4)C2=NC(C(=O)OC)=C(C(=O)OC)[C@H]13,·,·,·,·,7.7%[12.3 µM],·
CN(C)c1ccc(-c2cc(C3C4C=CCCC4(C)C(=O)N3Cc3ccccc3)ccc2F)cc1 (stereo not drawn),·,·,-16.2%,·,22.1%,5.9%
Cc1[nH]n(-c2ccccc2)c(=O)c1-c1ccc(Cl)cc1,-1.3%,26.7µM*,-11.1%,0.5%,8.5%,-7.3%
Cc1ccc([N+](=O)[O-])cc1S(=O)(=O)N1CCC(C)CC1,-1.6%,37.7µM*,1.6%,-2.0%,3.6%,-1.8%
COC(=O)Cc1csc(NC(=O)CSc2nnc3ccccn23)n1,0.4%,16.8µM*,?,0.5%,-2.7%,6.0%
CN(Cc1ccco1)c1cc(-c2ccccc2Cl)ncn1,·,·,44.7µM*,·,9.7%[56.1 µM],·
CC[C@H](C)[C@@H](NC(=O)O[C@@H]1C(=O)c2ccc(OC)cc2O[C@H]1c1ccc2c(c1)OCO2)C(=O)OC,·,·,5.9%,·,5.0%,·
CC(=O)c1cc(NC(=O)c2ccc(C)cc2)c(=O)oc1C,-0.7%,10.6µM*,?,-1.4%,1.2%,-5.6%
CNc1ccnc(-c2ccccc2C(F)(F)F)n1,·,·,8.3%,·,-2.2%[56.1 µM],·
CCC[C@@H]1CC2=CC(=O)CC[C@]2(C)[C@H]2CC[C@@]3(C)[C@@H](CC[C@@]34CCC(=O)O4)[C@H]12,·,·,?,·,11.5%,·
Oc1ccc(Cl)cc1C1=NNC(c2cccs2)C1 (stereo not drawn),2.0%,15µM*,?,0.4%,11.0%,18.1%
CSc1nc(Oc2ccc(F)cc2F)cc(C(F)(F)F)n1,-5.8%,-4.2%,13.7%,1.1%,4.8%,2.9%
COC1=CC(=O)C=C(OC)C1=O,-4.9%,5.97µM*,22.4µM*,·,6.2%[56.1 µM],-7.6%
O=C(CS)Nc1ccc2ccccc2c1,-1.8%,-18.5%,79.4µM*,-22.5%,0.0%,12.1%
O=C(C1CC=CCC1)N1CCCCCC1 (stereo not drawn),·,-9.7%,·,·,·,·
CCOC(=O)c1c(N)sc2c1CCN(Cc1ccccc1)C2,·,·,39.8µM*,·,9.2%,·
Cc1ccc(S(=O)(=O)c2cn(C)c3cc(N4CCCCCC4)c(F)cc3c2=O)cc1,·,·,7.5%,·,-8.7%,-2.7%
O=C1C2=C(S[C@@H]3O[C@H](CO)[C@@H](O)[C@H](O)[C@H]3O2)C(=O)c2ccccc21,·,·,35.5µM*,·,-1.2%,·
c1coc(-c2nnc(-c3ccco3)nn2)c1,-2.1%,-11.2%,89.1µM*,-24.9%,·,?
CCOc1ccccc1NC(=O)CCc1c(C)nc2c(c(C)nn2-c2ccccc2)c1C,·,·,0.9%,·,5.1%,4.1%
CCOc1ccc(NC(=O)NCc2cccnc2)cc1,2.9%,26.7µM*,-13.2%,-0.7%,2.7%,-10.9%
CS(=O)(=O)c1cc([N+](=O)[O-])c(Sc2nc3ccccc3[nH]2)c([N+](=O)[O-])c1,-2.7%,1.5µM*,35.5µM*,?,-5.9%,2.4%
Fc1ccc(C2=CC(c3ccc(Br)o3)n3ncnc3N2)cc1 (stereo not drawn),50.2%,10.6µM*,?,-1.1%,5.8%,?
C1CCC[C@H]2CCCN3CC[C@H](CCCCCC[C@@H]4CCCN5CC[C@H](CC1)OC45)OC23,·,·,4.2%,·,1.2%,·
SMILES,ASM inhibitor,PLK1 PBD inh,VDR inh,Tb PFK inh,TDP1 block,Pin1 inh
CCC(CC)C(=O)Nc1nnc(-c2cccs2)s1,11.7%,29.9µM*,-26.7%,-3.6%,-4.1%,-11.5%
CCOC(=O)c1ccc(Cl)c(S(=O)(=O)N2CCCC2)c1,3.8%,21.2µM*,-20.2%,-2.2%,-4.9%,-1.6%
COc1ccc(N2C(S)=C(C#N)C(=O)NC23CCCCC3)cc1,2.2%,-22.1%,50.1µM*,5.1%,6.2%,0.3%
CCn1c(CSc2nnc(-c3cccnc3)n2-c2ccccc2C)nc2cc(C(=O)O)ccc21,·,·,·,-9.1%,-3.3%,·
COc1cccc(OC)c1C(=O)Nc1nnc(-c2cccs2)s1,1.9%,16.8µM*,13.7%,-7.0%,-14.6%,-1.7%
COc1ccccc1C(=O)Nc1nc2ccccc2[nH]1,-4.7%,21.2µM*,?,?,-4.9%,0.7%
COC(=O)c1ccc2nc(-c3ccc(C)cc3)c(Cc3ccc(C)cc3)n2c1,·,0.7%,·,·,·,·
COc1ccc(N(CC(=O)Nc2ccc3c(c2)OCO3)S(=O)(=O)c2ccc(F)cc2)cc1,-1.7%,-6.8%,-1.9%,5.6%,0.0%,?
CSc1ncc(-c2ccccc2)cn1,-1.8%,-12.5%,-5.0%,1.0%,0.0%,-16.2%
Clc1ccccc1OCc1nc(-c2ccncc2)no1,0.5%,6.7µM*,-6.0%,-10.2%,0.0%,-17.5%
O=C(C[n+]1ccccc1)c1ccc(NC(=O)c2ccccc2)cc1,0.0%,-14.4%,-1.8%,1.9%,7.7%,9.5%
CCCn1c(=O)c(C(=O)NCc2ccccc2)c(O)c2ccccc21,-4.3%,11.9µM*,?,0.0%,·,0.7%
CCc1cc2c(cc3c(=O)n(CC(=O)NCc4cc(Br)ccc4OC)ncn32)s1,·,·,-1.5%,·,1.0%,1.8%
CN(C)C(=S)N=c1ssc(=S)n1Cc1ccccc1,-6.8%,?,39.8µM*,·,·,-0.7%
COc1cc(/C=C/C(=O)O)cc(S(=O)(=O)NCCCO)c1OC,3.8%,-18.4%,-11.3%,-3.5%,-1.2%,-1.3%
NC(=O)C1CCN(c2nnc(-c3ccc(Br)cc3)s2)CC1,·,·,·,·,·,-1.5%
O=C(COC(=O)c1ccccc1)Nc1cccc(S(=O)(=O)NC2=NCCCCC2)c1,1.2%,26.7µM*,-21.8%,-13.6%,-1.2%,0.2%
CCCCS(=O)(=O)N1CCc2nc(-c3ccccc3)c3c(c2C1)CO[C@@H](C)C3,·,·,·,·,-2.1%[21 µM],·
N#CN=c1snc(-c2ccccc2)n1-c1ccc(Br)cc1,·,·,-9.7%,·,·,-0.1%
CN1CCN(c2ncc3nc(-c4ccc(Cl)cc4)c(=O)n(C)c3n2)CC1,·,·,-8.9%,·,·,·
CCN(CC)S(=O)(=O)c1ccc(OCCNS(C)(=O)=O)cc1,-4.8%,2.99µM*,28.2µM*,0.7%,-2.7%,2.2%
Cc1ccccc1S(=O)(=O)N1C(c2ccc(Cl)c(Cl)c2)CC=C(C(=O)O)C1c1cccc(Br)c1 (stereo not drawn),·,23.8µM*,·,·,·,·
Nc1nc(NCc2cccc(Cl)c2)c2[nH]cnc2n1,·,·,1.1%,·,2.5%,-2.3%
Cc1ccc(-c2nnc(SCc3ccccc3F)o2)cc1,3.2%,21.2µM*,-25.6%,-14.2%,·,1.7%
CCCCC(=O)N(c1ccc(C(=O)O)cc1)c1nc(-c2ccc(Cl)cc2)c(CC)s1,5.9%,26.7µM*,-18.3%,-2.8%,-5.4%,2.0%
CCOc1ccc(NC(=O)c2sc3nc(N4CCOCC4)c4c(c3c2N)CCCC4)cc1,332.6%,29.9µM*,-27.2%,0.9%,1.3%,-0.7%
